Test [1] addresses T1, cGMP-dependent protein kinase 1 (Homo sapiens) (UniProt Q13976).
T1 sequence (whole entry): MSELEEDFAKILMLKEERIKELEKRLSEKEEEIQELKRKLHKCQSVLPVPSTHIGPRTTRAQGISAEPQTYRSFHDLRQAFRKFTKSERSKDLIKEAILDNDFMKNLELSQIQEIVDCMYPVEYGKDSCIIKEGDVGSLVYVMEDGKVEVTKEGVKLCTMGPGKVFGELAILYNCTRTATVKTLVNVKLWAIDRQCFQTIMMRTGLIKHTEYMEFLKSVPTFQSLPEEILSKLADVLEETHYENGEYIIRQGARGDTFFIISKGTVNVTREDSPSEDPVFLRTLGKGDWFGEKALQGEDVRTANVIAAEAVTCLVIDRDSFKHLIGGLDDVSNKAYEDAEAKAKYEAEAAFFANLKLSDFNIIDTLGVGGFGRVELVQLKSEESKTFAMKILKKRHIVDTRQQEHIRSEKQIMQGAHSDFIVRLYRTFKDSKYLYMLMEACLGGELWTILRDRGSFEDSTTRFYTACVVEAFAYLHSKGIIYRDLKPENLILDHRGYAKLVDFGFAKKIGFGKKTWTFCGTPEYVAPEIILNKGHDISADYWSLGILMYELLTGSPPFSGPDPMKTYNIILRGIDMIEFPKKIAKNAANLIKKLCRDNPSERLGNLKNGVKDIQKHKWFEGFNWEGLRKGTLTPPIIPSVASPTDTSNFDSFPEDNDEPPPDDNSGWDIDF
The conditions noted are these: at 1 µM.

Test [2] concerns the target T1, cGMP-dependent protein kinase 1 (Homo sapiens). The conditions noted are these: at 10 µM.
For test [3] the target is unchanged. The conditions noted are these: at 1 µM. This is another data set of the same source.
For test [4] the target is unchanged. The conditions noted are these: at 10 µM. The source holds these as a separate data set.
Test [5] deals with T2, MAP kinase-activated protein kinase 5 (Homo sapiens) (UniProt Q8IW41).
T2 sequence (whole entry): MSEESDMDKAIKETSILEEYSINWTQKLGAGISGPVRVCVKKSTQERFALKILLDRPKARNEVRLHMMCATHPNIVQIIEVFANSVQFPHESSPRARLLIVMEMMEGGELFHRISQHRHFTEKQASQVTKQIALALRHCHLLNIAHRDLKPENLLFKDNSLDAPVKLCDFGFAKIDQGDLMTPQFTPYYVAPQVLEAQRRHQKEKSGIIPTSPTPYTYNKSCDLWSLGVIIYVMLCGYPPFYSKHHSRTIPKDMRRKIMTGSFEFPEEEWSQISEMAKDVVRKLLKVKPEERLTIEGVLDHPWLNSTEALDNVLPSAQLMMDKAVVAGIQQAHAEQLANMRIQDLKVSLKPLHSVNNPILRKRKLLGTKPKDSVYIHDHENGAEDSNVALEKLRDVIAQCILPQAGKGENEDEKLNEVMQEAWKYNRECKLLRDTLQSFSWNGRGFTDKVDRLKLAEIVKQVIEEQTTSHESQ
The conditions noted are these: at 1 µM.

Test [6] addresses T2, MAP kinase-activated protein kinase 5 (Homo sapiens). The conditions noted are these: at 10 µM.
Test [7] deals with Serine/threonine-protein kinase N2 (Homo sapiens) (UniProt Q16513). The conditions noted are these: at 1 µM.
Sequence of Serine/threonine-protein kinase N2 (Homo sapiens) (Q16513 whole entry, looked up): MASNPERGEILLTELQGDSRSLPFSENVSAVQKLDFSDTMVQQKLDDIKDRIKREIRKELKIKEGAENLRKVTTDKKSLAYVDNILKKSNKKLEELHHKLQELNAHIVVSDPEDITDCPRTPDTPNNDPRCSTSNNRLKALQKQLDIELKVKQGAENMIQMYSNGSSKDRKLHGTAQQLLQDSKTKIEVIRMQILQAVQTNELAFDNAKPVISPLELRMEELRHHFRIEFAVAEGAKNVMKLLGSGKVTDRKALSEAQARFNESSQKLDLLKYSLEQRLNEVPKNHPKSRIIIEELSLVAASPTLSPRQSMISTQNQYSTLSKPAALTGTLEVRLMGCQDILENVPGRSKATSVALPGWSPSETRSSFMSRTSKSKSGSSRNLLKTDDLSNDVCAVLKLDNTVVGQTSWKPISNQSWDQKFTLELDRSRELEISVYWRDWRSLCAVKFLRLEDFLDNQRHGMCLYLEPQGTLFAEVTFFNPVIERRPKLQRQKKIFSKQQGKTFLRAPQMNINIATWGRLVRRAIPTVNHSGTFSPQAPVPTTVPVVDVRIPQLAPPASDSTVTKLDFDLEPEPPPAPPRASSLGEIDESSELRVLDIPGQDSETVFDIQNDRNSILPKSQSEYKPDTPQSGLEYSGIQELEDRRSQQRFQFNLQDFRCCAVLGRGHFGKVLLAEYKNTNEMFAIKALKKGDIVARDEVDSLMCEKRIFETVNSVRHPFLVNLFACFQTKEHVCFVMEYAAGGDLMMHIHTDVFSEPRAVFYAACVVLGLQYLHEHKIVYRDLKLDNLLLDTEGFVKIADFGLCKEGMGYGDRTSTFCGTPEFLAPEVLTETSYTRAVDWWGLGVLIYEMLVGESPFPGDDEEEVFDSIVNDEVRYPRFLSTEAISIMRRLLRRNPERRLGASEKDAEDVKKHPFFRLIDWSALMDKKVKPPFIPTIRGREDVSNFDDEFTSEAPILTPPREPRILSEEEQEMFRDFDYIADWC
The target is the same in test [8]. The conditions noted are these: at 10 µM.
Test [9] deals with Tyrosine-protein kinase FRK (Homo sapiens) (UniProt P42685). Conditions: at 1 µM.
Sequence of Tyrosine-protein kinase FRK (Homo sapiens) (P42685 whole entry): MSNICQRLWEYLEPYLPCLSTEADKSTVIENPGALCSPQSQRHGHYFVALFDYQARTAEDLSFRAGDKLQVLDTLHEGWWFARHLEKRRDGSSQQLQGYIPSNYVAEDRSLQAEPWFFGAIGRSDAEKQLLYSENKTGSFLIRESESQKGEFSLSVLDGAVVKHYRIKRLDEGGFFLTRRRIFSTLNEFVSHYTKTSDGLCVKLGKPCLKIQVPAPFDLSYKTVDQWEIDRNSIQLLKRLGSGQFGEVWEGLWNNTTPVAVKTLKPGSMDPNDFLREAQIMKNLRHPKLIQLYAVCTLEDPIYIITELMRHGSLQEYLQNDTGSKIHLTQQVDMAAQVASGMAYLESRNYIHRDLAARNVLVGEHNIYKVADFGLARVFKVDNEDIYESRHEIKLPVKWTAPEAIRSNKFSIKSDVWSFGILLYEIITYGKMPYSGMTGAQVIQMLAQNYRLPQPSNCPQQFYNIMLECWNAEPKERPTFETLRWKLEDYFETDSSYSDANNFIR
Test [10] shares this target. The conditions noted are these: at 10 µM.
In test [11] the target is T3, Phosphorylase b kinase gamma catalytic chain, liver/testis isoform (Homo sapiens) (UniProt P15735).
T3 sequence (whole entry): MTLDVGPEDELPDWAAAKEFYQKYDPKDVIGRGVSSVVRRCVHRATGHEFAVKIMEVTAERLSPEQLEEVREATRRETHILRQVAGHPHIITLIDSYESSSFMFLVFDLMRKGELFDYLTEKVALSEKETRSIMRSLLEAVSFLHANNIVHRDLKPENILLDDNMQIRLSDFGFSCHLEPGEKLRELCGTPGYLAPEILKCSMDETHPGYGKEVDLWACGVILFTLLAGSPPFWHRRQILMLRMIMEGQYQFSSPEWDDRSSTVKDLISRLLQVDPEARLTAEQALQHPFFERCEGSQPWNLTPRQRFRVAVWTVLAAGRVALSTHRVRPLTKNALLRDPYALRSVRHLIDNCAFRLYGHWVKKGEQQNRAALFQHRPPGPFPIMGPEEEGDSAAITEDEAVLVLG
Conditions: at 1 µM.

Test [12] addresses T3, Phosphorylase b kinase gamma catalytic chain, liver/testis isoform (Homo sapiens). Conditions: at 10 µM.
Test [13] concerns the target Serine/threonine-protein kinase pim-1 (Homo sapiens) (UniProt P11309). Conditions: at 1 µM.
Test [14] shares this target. Conditions: at 10 µM.
Test [15] addresses Serine/threonine-protein kinase pim-2 (Homo sapiens) (UniProt Q9P1W9). Conditions: at 1 µM.
Test [16] shares this target. Conditions: at 10 µM.
The target in test [17] is Serine/threonine-protein kinase pim-3 (Homo sapiens) (UniProt Q86V86). Conditions: at 1 µM.
For test [18] the target is unchanged. The conditions noted are these: at 10 µM.
In test [19] the target is Serine/threonine-protein kinase PLK1 (Homo sapiens) (UniProt P53350). Conditions: at 1 µM.
Sequence of Serine/threonine-protein kinase PLK1 (Homo sapiens) (P53350 whole entry): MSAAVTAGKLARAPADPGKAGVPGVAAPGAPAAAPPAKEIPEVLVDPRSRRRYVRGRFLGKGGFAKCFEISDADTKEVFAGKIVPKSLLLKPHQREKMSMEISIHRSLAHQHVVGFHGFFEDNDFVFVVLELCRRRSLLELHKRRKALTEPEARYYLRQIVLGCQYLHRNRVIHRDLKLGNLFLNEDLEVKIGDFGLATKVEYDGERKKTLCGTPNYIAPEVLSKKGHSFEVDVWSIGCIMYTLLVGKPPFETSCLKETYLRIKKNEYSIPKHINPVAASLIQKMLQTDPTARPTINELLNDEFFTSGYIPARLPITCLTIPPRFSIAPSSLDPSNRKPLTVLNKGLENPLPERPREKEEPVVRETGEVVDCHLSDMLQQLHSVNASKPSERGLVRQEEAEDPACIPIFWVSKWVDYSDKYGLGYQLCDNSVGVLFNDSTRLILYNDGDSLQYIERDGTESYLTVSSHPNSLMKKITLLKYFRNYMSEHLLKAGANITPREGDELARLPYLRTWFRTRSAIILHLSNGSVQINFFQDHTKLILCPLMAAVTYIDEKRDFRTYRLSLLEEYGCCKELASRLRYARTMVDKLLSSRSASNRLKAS
Test [20] has the same target. Conditions: at 10 µM.

The structures appear in SMILES notation.

Sequence of Serine/threonine-protein kinase pim-2 (Homo sapiens) (Q9P1W9 whole entry, looked up): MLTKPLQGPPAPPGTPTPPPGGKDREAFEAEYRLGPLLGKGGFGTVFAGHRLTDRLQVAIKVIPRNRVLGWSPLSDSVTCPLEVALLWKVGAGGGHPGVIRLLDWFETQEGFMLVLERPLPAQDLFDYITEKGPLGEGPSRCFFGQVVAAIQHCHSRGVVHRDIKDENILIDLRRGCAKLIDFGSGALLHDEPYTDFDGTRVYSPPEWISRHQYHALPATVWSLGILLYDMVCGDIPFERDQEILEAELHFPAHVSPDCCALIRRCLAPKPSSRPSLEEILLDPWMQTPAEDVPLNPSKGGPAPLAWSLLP
Sequence of Serine/threonine-protein kinase pim-1 (Homo sapiens) (P11309 whole entry, looked up): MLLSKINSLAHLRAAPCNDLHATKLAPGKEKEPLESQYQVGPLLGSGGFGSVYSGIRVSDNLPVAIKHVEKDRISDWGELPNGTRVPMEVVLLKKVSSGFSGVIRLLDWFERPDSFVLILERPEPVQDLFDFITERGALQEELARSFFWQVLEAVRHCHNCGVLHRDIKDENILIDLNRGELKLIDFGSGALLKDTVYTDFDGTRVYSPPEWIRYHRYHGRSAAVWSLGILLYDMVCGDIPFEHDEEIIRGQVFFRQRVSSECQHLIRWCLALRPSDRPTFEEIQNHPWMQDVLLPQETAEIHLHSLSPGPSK

For `CNc1cc2c(Nc3cccc(Br)c3)ncnc2cn1`, the residual activity was 112% in test [1]; 108% in test [2]; 75% in test [3]; 62% in test [4]; 89% in [5]; 94% in test [6]. The residual activity was found to be 84% in test [7]; 93% in test [8]; 92% in [9]; 37% in test [10]; 104% in test [11]; 107% in test [12]. Also, the residual activity in test [13] is 64%; in test [14] it was 42%; in test [15], 86%; in test [16] it was 88%; in [17], 96%; in test [18], 81%. For the same molecule, the residual activity in test [19] stood at 99%; in test [20] it was 94%.
For `CC(=O)c1ccc(N2CCOCC2)cc1O`, the residual activity in test [5] was determined as 77%; in test [6], 109%; in test [7] it was 100%; in [8], 109%; in test [9], 109%; in test [10] it was 99%. Further, the residual activity in test [13] turned out to be 82%; in test [14], 87%; in test [15], 91%; in [16] it was 129%; in [17] it was 96%; in test [18] it was 91%. Moreover, the residual activity in test [19] came out at 91%; in test [20], 68%.
For `c1ccc2c(-c3ccncc3)c[nH]c2c1`, the residual activity turned out to be 76% in test [1]; 23% in test [2]; 54% in test [3]; 12% in [4]; 87% in test [5]; 90% in test [6]. Also, the residual activity in test [7] is 30%; in test [8] it was 8%; in test [9], 88%; in test [10], 97%; in test [11], 103%; in test [12], 86%. Further, the residual activity came out at 97% in [13]; 49% in test [14]; 97% in test [15]; 91% in [17]; 86% in test [18]; 86% in test [19]. The residual activity in test [20] was determined as 65%.
In the case of `N#CC(C#N)=C(N)/C(C#N)=C/c1ccc(O)cc1`, the residual activity in test [6] was 92%; in [8], 117%; in test [10], 91%; in [16], 118%; in test [18], 88%; in test [19], 79%. Moreover, the residual activity in [20] amounted to 36%.
On to `Cc1ccc(S(=O)(=O)/C=C/C#N)cc1`, for which the residual activity amounted to 85% in test [1]; 99% in [2]; 107% in [3]; 92% in test [4]; 110% in test [5]; 111% in [6]. Besides, the residual activity is 90% in test [7]; 87% in test [8]; 70% in test [9]; 82% in test [10]; 114% in [11]; 111% in [12]. For the same molecule, the residual activity in [13] is 97%; in [14], 95%; in test [15], 111%; in [16], 103%; in test [17], 91%; in [18] it was 102%. Further, the residual activity in test [19] worked out at 92%; in [20] it was 102%.
With `Cn1cc(/C=C2\C(=O)Nc3ccc(S(N)(=O)=O)cc32)c2ccccc21`, the residual activity in [1] was found to be 103%; in test [2] it was 101%; in test [3], 77%; in test [4], 54%; in test [5] it was 62%; in test [6] it was 54%. Further, the residual activity amounted to 58% in test [7]; 23% in test [8]; 74% in [9]; 35% in [10]; 24% in test [11]; 9% in test [12]. In addition, the residual activity in [13] turned out to be 76%; in [14], 111%; in test [15], 109%; in [16], 97%; in test [17], 102%; in test [19] it was 109%. Further, the residual activity in test [20] came to 93%.
As for `O=C1Nc2ccccc2/C1=C1/Nc2ccccc2/C1=N\OCCC(O)CO` (configuration not stated), the residual activity turned out to be 56% in test [1]; 19% in test [2]; 44% in test [3]; 9% in test [4]; 27% in test [6]; 76% in test [7]. Moreover, the residual activity in test [8] is 53%; in test [9], 11%; in [10] it was 1%; in test [11], 21%; in test [12], 5%; in test [13], 58%. The residual activity in test [14] was found to be 11%; in test [15], 98%; in [16], 44%; in test [17], 75%; in test [18], 64%; in [19], 72%. Besides, the residual activity in test [20] turned out to be 75%.
Take `CC(=O)O/N=C1\C(=C2\C(=O)Nc3cc(Br)ccc32)Nc2ccccc21`: the residual activity in test [1] was 101%; in test [2], 112%; in test [3], 102%; in [4], 76%; in [5] it was 105%; in test [7], 98%. Besides, the residual activity in test [8] was 79%; in test [9], 17%; in test [10], 1%; in test [11], 92%; in [12] it was 70%; in [13], 92%. Also, the residual activity was determined as 87% in test [14]; 134% in test [15]; 67% in test [16]; 84% in test [17]; 84% in test [18]; 79% in test [19]. Further, the residual activity in test [20] was 76%.

For the origin of these results see ChEMBL document CHEMBL2218924, “A broad activity screen in support of a chemogenomic map for kinase signalling research and drug discovery” (Biochem J, 2013).
